Assay outcomes deposited in PubChem by National Center for Advancing Translational Sciences (NCATS).
NPSR antagonist: qHTS Assay for Antagonists of the Neuropeptide S Receptor: cAMP Signal Transduction. Q6W5P4. CHO-NPSR cells, cAMP TR-FRET, antagonist mode. Potency, µM (doses to about 38.3 µM), inactives show at the highest dose activity change, negative = inhibition, hits mostly inhibitors. hit rate 1% among 220,000. AID 1461, 2008; also: nearly all actives have a fitted effect of over 50% in size
Target sequence (Q6W5P4 whole entry, looked up): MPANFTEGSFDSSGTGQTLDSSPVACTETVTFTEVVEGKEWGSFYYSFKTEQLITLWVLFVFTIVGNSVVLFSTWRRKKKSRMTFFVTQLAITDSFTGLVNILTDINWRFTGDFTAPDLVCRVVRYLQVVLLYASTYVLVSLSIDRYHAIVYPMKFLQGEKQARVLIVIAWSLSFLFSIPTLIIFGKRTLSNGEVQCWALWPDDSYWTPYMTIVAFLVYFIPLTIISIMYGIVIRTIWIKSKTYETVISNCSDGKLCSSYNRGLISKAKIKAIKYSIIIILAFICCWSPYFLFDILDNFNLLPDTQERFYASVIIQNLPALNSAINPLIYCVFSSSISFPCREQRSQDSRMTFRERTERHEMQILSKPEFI
Gal4-VP16 FLuc: VP16 counterscreen qHTS for inhibitors of ROR gamma transcriptional activity; Drosophila S2 Gal4-VP16 UAS-luciferase, luminescence, 20 h; Potency, µM (doses to about 53.6 µM), for inactives: top-dose activity, negative = inhibition, actives largely listed as inhibitors; hit rate 3.5% among 310,000;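 also: Gal4-VP16 expression switched on by copper sulfate through the metallothionein promoter; nearly all actives have a fitted effect of over 50% in size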
B2AR arrestin: qHTS assay of beta-arrestin-biased ligands of beta2-adrenergic receptor | Potency, µM (series often up to 46.1 µM), for inactives: top-dose activation, actives largely listed as activators | hit rate 0.02% among 330,000 | beta-arrestin recruitment to beta2AR, cell-based reporter | Beta-2 adrenergic receptor (Homo sapiens), P07550;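 also: 0% = DMSO controls and full agonism = EC100 isoproterenol or metaproterenol; nearly all actives have a fitted effect of over 65% in size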
RORg inh: qHTS for inhibitors of ROR gamma transcriptional activity; Nuclear receptor ROR-gamma (Mus musculus), P51450; Drosophila S2 Gal4-RORgamma UAS-luciferase reporter, 20 h; Potency, µM (titrated, usually from 53.6 µM), for the others: at the top dose activity change, negative = inhibition, hits mostly inhibitors; hit rate 5.4% among 310,000; AID 2551, 2010; also: nearly all actives have a fitted effect of over 60% in size
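Luciferase reporter read in Schneider cells carrying Gal4-RORγ (mouse) and UAS-Photinus luciferase; cells given compound 1 h before 700 uM copper sulfate induction, then incubated 20 h at ambient temperature.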
* marks the source's active call; other numbers are inactive results; ? = inconclusive; nt = no result shown; [ ] = remark or other dose. This is a sample that favours compounds with a hit; in the whole collection about 5.7% have one here. Calls follow the shape of the dose curve; as a rule, active = well fitted curve in the direction sought with a large enough effect; inconclusive = small, poorly fitted or top-dose-only effect, or another doubt; inactive = no such curve, though single readings can be large; an effect the other way counts as inactive or inconclusive. Unless noted, % is scaled to controls: 0 for no effect and ±100 for the full control effect; potency is read from the fitted curve at half-maximal effect.

SMILES | NPSR antagonist | Gal4-VP16 FLuc | B2AR arrestin | RORg inh
Cc1nnc(NC(=O)CSc2cn(Cc3ccccc3)c3ccccc23)s1 | ? | -18.1% | -0.2% | 11.2µM*
O=C(NC(=S)Nc1ccccn1)c1cccc([N+](=O)[O-])c1 | -14.1% | ? | 5.8% | 3.55µM*
COC(=O)C1=C(C)N(Cc2ccccc2)[C@]23O[C@](C(=O)OC)(C(=O)N2C1c1ccccc1)C(c1ccccc1)C3C(=O)c1ccccc1 (stereo partly drawn) | nt | 9.4%[10 µM] | nt | 6.9%[10 µM]
CS(=O)(=O)N1CCC2(CCCN(Cc3cc(C(F)(F)F)cc(C(F)(F)F)c3)C2)CC1 | nt | -5.6% | nt | 36.5%
CCCCc1ccc(NC(=S)NCc2cccs2)cc1 | -24.7%[46.1 µM] | ? | 0.1% | 2.24µM*
CC1(C)C(=O)C2C[C@]3(O)C4=CC(=O)OC(c5ccoc5)[C@]4(C)CCC3[C@](C)(C2=O)C1CC(=O)O (stereo partly drawn) | nt | 1.2% | nt | 18.8%
CN(Cc1ccccc1)C(=O)c1[nH]cnc1C(=O)NCC(=O)OC(C)(C)C | nt | -26.9% | -1.1% | ?
O=C(NN=Cc1c(O)ccc2ccccc12)c1ccc2c(c1)OCO2 | nt | nt | -0.7% | nt
COc1ccc(/C=C/C(=O)NC(=S)NNC(=O)c2c(-c3ccccc3)noc2C)cc1 | -1.0%[46.1 µM] | 5.01µM* | -0.5% | 3.16µM*
Cc1ccc(F)c(N=Cc2c(O)c3ccccc3oc2=O)c1 | nt | 7.3% | 0.3% | -18.0%
CN1Cc2c(C(=O)OC(C)(C)C)ncn2-c2ccsc2C1=O | nt | -4.0% | nt | 10.9%
O=C(NC1CCCc2c1cnn2-c1ccc(F)cc1F)c1ccccc1N1CCOCC1 (stereo not drawn) | nt | -4.2% | 0.3% | ?
O=C(C[n+]1cc[nH]c1)c1ccc(Cl)cc1 | nt | 22.1% | -0.7% | -1.8%
Cc1ccc(C(=O)NNC(=O)c2ccc(S(=O)(=O)N3CCOCC3)cc2)cc1 | nt | 24.0% | -0.2% | -20.7%
N#Cc1c(Nc2ccccc2)sc(C(=O)c2ccc(F)cc2)c1N | -30.9% | -24.6% | 0.2% | 21.1%
Cc1ccc2nc3n(c(=O)c2c1)-c1ccccc1C(=O)NC3Cc1ccccc1 (stereo not drawn) | nt | nt | 0.5% | nt
COc1ccc(N(C(=O)CCl)C(C)(C(=O)Nc2c(C)cccc2C)c2ccccn2)cc1 (stereo not drawn) | -3.4%[46.1 µM] | 4.4% | 13µM* | 33.0%
O=C(/C=C/c1ccco1)Oc1cc(Br)cc(/C=N/NC(=O)c2ccccc2O)c1 | -24.2% | 2.82µM* | -0.6% | 3.16µM*
O=C(CN1CCCCC1)Nc1nnc(-c2ccc([N+](=O)[O-])cc2)s1 | 4.7%[46.1 µM] | -14.8% | 0.0% | 10µM*
COC(=O)C(CC(=O)c1ccc(Br)cc1)n1ccnc1 (stereo not drawn) | -21.7%[46.1 µM] | 1µM* | -0.4% | 0.631µM*
COCCN(C(=S)Nc1cccc(C)c1C)C(C)c1ccco1 (stereo not drawn) | -36.7% | ? | -0.6% | 11.2µM*
COc1ccc(CNC(=O)C(=O)NCc2ccncc2)cc1 | 18.9% | 0.9% | -0.2% | 0.9%
COc1cccc(C(=O)/C=C/Nc2ccc(NC(C)=O)cc2)c1 | -9.7%[46.1 µM] | 5.2% | 0.1% | ?
O=C(/C=C/c1ccco1)Nc1scc(-c2ccccc2)c1C(=O)O | 12.7%[7.67 µM] | ? | 0.0% | 10µM*
N#CC(C#N)=C1C=CC=CN1/C(=C\c1ccco1)C(=O)c1ccccc1 | ? | 1.78µM* | -0.5% | 5.01µM*
Cc1c(Cl)cccc1NC(=O)[C@@H](NC(=O)c1ccccc1Cl)C(C)C | -6.1% | -7.3% | -0.3% | -2.6%
COc1cccc(C(=O)/C=C/Nc2cccc(O)c2)c1 | -14.1%[46.1 µM] | 1.26µM* | -0.3% | 7.94µM*
CC1=CC(=C2C(=O)c3ccccc3C2=O)C=C(C)O1 | ? | 1.6% | 0.0% | ?
CCNC(=S)NNC(=O)c1cc(-c2cccc(OC)c2)nc2ccccc12 | -0.8% | 12.6µM* | -1.1% | 2.24µM*
